Screens deposited in PubChem by several laboratories.
Calb FLC: C. albicans growth modulation with fluconazole; growth inhibition, % (no concentration beside the values); AID 1979; C. albicans CaCi-2 (fluconazole-resistant clinical isolate) + fluconazole, Alamar Blue growth, 48 h; actives 0.57% (n = 300,000);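 active = growth inhibition above about 58% in most replicates, limit read from the data, passing the limit was not always enough; inconclusive = exactly half the replicates above a set limit; inactive = most replicates below a set limit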;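 note: all wells also contain fluconazole at 8 µg/ml as a sub-toxic cotreatment; 0% = median of DMSO wells and 100% = median of geldanamycin control wells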
CTSL1 counter: blocks F. hepatica cathepsin L1 in PFM18AAP counter-screen; recombinant F. hepatica cathepsin L1, Z-Leu-Arg-MCA fluorescence; inhibition, % at 5.96 µM; actives 0.49% (n = 300,000);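 active = inhibition above the mean of all tested compounds plus 3 SD, set per screening campaign, cut at about 17% in these data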;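 note: 0% = plate median of test compound wells and 100% = 1 µM Z-Phe-Ala-diazomethylketone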
Rin1 Abl inh: inhibitors of human Rin1-Abl protein interaction; TR-FRET Rin1/Abl binding, biochemical; inhibition, % at 7.35 µM; actives 0.4% (n = 360,000); in the data active = inhibition above about 5%, passing the limit was not always enough
M18AAP inhibitor: PfM18AAP enzyme inhibition; recombinant PfM18AAP, H-Glu-NHMec fluorogenic cleavage; inhibition, % at 7.35 µM; actives 1.2% (n = 290,000);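 active = inhibition above the campaign mean inhibition over all tested compounds plus 3 SD, cut at about 28% in these data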;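 note: 0% = plate median of test compound wells and 100% = 2 mM ZnCl2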
The depositor's hits bear a star; ? = inconclusive; . = not tested or not shown. This is a sample that favours compounds with a hit; in the whole collection about 2.1% have one here.

SMILES	Calb FLC	CTSL1 counter	Rin1 Abl inh	M18AAP inhibitor
Cc1ccc(C)c(-c2nnc(NC(=O)c3ccco3)o2)c1	83*	3	3	.
NC(=O)c1ccc(NC(=O)COC(=O)CNC(=O)c2sc3ccccc3c2Cl)cc1	.	.	-3	.
O=Cc1cccc(Oc2ncccn2)c1	-1	-1	-5	2
O=C(NNC(=S)Nc1ccc(Br)cc1Cl)c1ccncc1	21	2	-4	2
O=C(NCCCc1ccccc1)C1CCN(S(=O)(=O)c2ccc(F)cc2)CC1	10	-1	-4	7
COc1ccccc1CN(Cc1cc2cc3c(cc2[nH]c1=O)OCCO3)Cc1nnnn1Cc1ccco1	-3	1	-3	21
CC(C)(C)C(=O)Nc1sc2c(c1C#N)CCN(Cc1ccccc1)C2	2	-1	-4	29*
Cc1ccccc1CNS(=O)(=O)c1c(C(=O)N2CCCCC2)c(C)n(C)c1C	-2	-1	3	3
CCCNC(=O)c1ccc(N2CCC3(CC2)CC(c2cccc(Br)c2)=NO3)c([N+](=O)[O-])c1	-11	-2	-1	-1
Nc1ccccc1NC(=O)CCn1c(=S)[nH]c2ccccc2c1=O	-20	-3	1	13
N#Cc1c(NC(=O)CCC(=O)O)sc2c1CCCCC2	-5	6	-1	31*
COCC(=O)N(Cc1cc2ccc(C)c(C)c2n2nnnc12)C1CCCC1	16	1	1	0
COc1cccc(C2CC(c3ccc(NS(C)(=O)=O)cc3)=NN2C(=O)c2ccccc2)c1OC (centres undefined)	103*	0	1	4
COc1ccc(/C=C(/NC(=O)c2ccccc2)C(=O)N2CCOCC2)cc1OC	0	19*	-1	11
Oc1ccc(Nc2ncnc3c2oc2ccccc23)cc1	4	-1	3	-25
Cc1ccc(C(=O)c2coc3c2C(=O)C(=O)c2ccccc2-3)cc1	80*	-1	2	10
O=c1c(O)c(-c2ccccc2)oc2cc(O)cc(O)c12	.	.	3	.
COc1cc2cc(NC(C)=O)cc(NCc3ccccc3)c2cc1OC	46	.	-4	16
Cc1ccc(NS(=O)(=O)c2cccc(C(=O)N3CCN(c4ncccn4)CC3)c2)cc1	.	.	2	.
CCOc1ccc(N(C)c2ccc(/C=C3/SC(=S)NC3=O)cc2)cc1	13	3	-1	2
O=C(N/N=C/c1ccncc1)c1cc2ccccc2cc1O	91*	.	-2	20
CCCN1Cc2cccc(C(=O)NCc3cccs3)c2C1=O	0	18*	-1	0
Cc1ccc(-n2nc3c(c2NC(=O)c2ccc(F)c(F)c2)CS(=O)(=O)C3)cc1	6	2	1	-9
O=C(Oc1c(CN2CCOCC2)cc(Cl)c2cccnc12)c1ccc(F)cc1	96*	-2	-3	6
CCC(C)NC(=S)NNC(=O)c1ccncc1 (centres undefined)	3	20*	2	9
SMILES	Calb FLC	CTSL1 counter	Rin1 Abl inh	M18AAP inhibitor
Oc1ccc(/C=N/NC(=S)N2CCOCC2)cc1	-12	17*	-1	33*
CCN1/C(=C/c2ccc3cc(C)ccc3[n+]2CC)Sc2cc(C)c(C)cc21	.	.	-5	1
COc1cc(C(=O)ON=C2C3CC4CC(C3)CC2C4)cc(OC)c1OC	-17	36*	0	-2
Cc1ccccc1NC1=C/C(=N\S(=O)(=O)c2cccs2)c2ccccc2C1=O	34	94*	-1	-2
Nc1nc(=S)c2ncn(C3CCCC3)c2[nH]1	11	.	3	36*
CCOC(=O)/C(C#N)=C/c1c(N2CCN(c3ccccc3)CC2)nc2ccccn2c1=O	16	-2	2	22
Cc1n[nH]c(C)c1CCNC(=O)C1CCC(=O)N(CCc2cccc(F)c2)C1 (centres undefined)	-2	-4	3	-2
Nc1ncnc(NC2CCS(=O)(=O)C2)c1[N+](=O)[O-] (centres undefined)	-8	49*	0	4
Cc1c(C)n(CCc2ccccc2)c2ncnc(NCCCO)c12	7	-8	0	-14
CCn1c(SCC(=O)c2ccc3c(c2)OCCO3)nnc1-c1ccco1	5	17*	0	-3
CCN(CC)CCN(Cc1cc2cc3c(cc2[nH]c1=O)OCO3)C(=S)NCC1CCCO1 (centres undefined)	1	0	3	28*
CCCCC(=O)N(C)c1c(CC)nc2c(OCC(N)=O)cccn12	.	.	-1	.
O=C(Nc1ccccc1C(=O)N/N=C/c1ccncc1)c1ccccc1	9	-1	2	-1
O=C(O)c1ccc(/C=N/n2cc(-c3ccccc3)[nH]c2=S)cc1	-5	3	-5	48*
COC(=O)C1CN(S(=O)(=O)c2ccccc2)CCN1S(=O)(=O)c1ccccc1 (centres undefined)	17	58*	0	-1
CCCOc1cccc(-c2cc(C(=O)NNC(=S)NCC)c3ccccc3n2)c1	84*	8	-2	5
O=C(O)C[C@H](O)C[C@H](O)/C=C/c1c(C2CC2)nc2ccccc2c1-c1ccc(F)cc1	103*	.	.	.
O=C(CN1CCCc2ccccc21)N/N=C/c1c(O)ccc2ccccc12	85*	1	3	-2
CC(C)[C@H](NC(=O)C1(c2ccccc2)CCN(C(=O)OC(C)(C)C)CC1)C(=O)O	-3	27*	2	2
O=c1c(Cl)c(NCCCO)cnn1-c1nc2ccccc2[nH]1	78*	1	-3	16
COc1ccc(-n2nc(C(=O)N3CCC(N4CCCCC4)CC3)c3c4ccccc4n(C)c3c2=O)cc1	-4	19*	-4	-8
CC(=O)N1CCn2c3c(c(=O)c4cc(C)ccc42)CCC31 (centres undefined)	5	24*	0	0
Cc1cccc(C(=O)NNC2=C(C(=O)C(F)(F)F)CCC2)c1O	105*	1	0	17
CCN(CC(=O)Nc1c(F)cccc1F)C(=O)CN(C)S(=O)(=O)c1ccc(F)cc1	9	-1	0	.
CCN(CC)c1ccc(C=Nc2cccnc2Cl)c(O)c1	6	5	-2	31*
SMILES	Calb FLC	CTSL1 counter	Rin1 Abl inh	M18AAP inhibitor
Cc1cc(C)n2nc(C(=O)OCC(=O)N(C)C3CCCCC3)nc2n1	2	0	5	.
CCOC(=O)CCCc1sc(N)nc1-c1[nH]c(=O)[nH]c1C	21	-4	63*	21
O=[N+]([O-])c1cccc(C=Nc2cccc3ccccc23)c1O	101*	3	-2	15
CCOc1ccc(NC(=O)NNC(=O)c2ccc3ccccc3c2O)cc1	85*	6	-5	24
O=C(N/N=C/c1ccc(Cl)cc1Cl)Nc1ccccc1	117*	3	-3	12
CCN(CC(=O)Nc1ccc2c(c1)OCCO2)C(=O)COc1ccc(C)cc1	-7	0	2	-1
CC(N=Cc1cc([N+](=O)[O-])ccc1O)c1ccccc1 (centres undefined)	-8	7	0	9
COC(=O)[C@@H]1C[C@@]2(O)[C@@H](O)[C@@H](O)[C@@H](O)C[C@H]2N1Cc1cc(OC)cc(OC)c1	6	-3	2	.
CCOC(=O)c1c(C)c(C(=O)N2CCN(C(=O)c3ccco3)CC2)c(C)n1C	-1	-4	0	0
Cc1ccc(C(=O)Nc2sc(C)c(C)c2C(=O)c2ccccc2)cc1	?	8	1	-1
COc1ccc(Nc2cc(Nc3cc(OC)c(OC)c(OC)c3)ncn2)cc1	8	-2	6	5
